# High-throughput results as filed in PubChem BioAssay.
# In the library only some 2.6% were active in any assay of this set; here they are far more common.
# Cruzain inh noDet: cruzain (T. cruzi) inhibition without detergent | P25779 | purified cruzain, Z-FR-AMC fluorescence, no detergent | Potency, µM, for inactives: max response, negative = inhibition, usual class: inhibitors | hit rate 2.3% among 200,000;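 further: plate controls were enzyme without inhibitor for no effect and buffer without enzyme for full effect; nearly all actives have a fitted effect of over 40% in size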
# Target sequence (P25779 123-467 limits assumed): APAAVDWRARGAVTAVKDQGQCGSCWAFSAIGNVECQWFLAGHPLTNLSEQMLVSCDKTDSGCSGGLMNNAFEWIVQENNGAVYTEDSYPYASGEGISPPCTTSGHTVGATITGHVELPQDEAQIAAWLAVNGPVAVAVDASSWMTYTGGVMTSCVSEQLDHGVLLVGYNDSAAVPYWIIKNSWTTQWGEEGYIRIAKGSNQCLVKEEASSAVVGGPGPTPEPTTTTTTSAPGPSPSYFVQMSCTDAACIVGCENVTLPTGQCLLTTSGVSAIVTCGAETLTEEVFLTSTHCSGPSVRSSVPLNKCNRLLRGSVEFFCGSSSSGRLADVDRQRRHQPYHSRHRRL
#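 Detergent-free condition (0.00005% Triton X-100) in acetate buffer pH 5.5 with DTT. 1.5 nM enzyme and compound were pre-mixed 15 min, then 2 uM Z-FR-AMC substrate added; reaction progress from fluorescence change between first and third reads (60 s).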
# Cruzain Triton: cruzain (T. cruzi) inhibition with detergent; P25779; purified cruzain, Z-FR-AMC fluorescence, 0.01% Triton; Potency, µM, for the others: max response, negative = inhibition, usual class: inhibitors; hit rate 0.43% among 200,000; AID 1478;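 further: plate controls were neutral wells for no effect and buffer without enzyme for full effect; nearly all actives have a fitted effect of over 40% in size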
#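 Cysteine protease activity tested under reducing, mildly acidic conditions (100 mM sodium acetate pH 5.5, 5 mM DTT) plus 0.01% Triton X-100. Cruzain 1.5 nM; substrate Z-FR-AMC 2 uM; 15 min compound preincubation at room temperature.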
# Active calls of the source: *; ? = inconclusive; ! = a repeat was not active. The call rests on the fitted dose curve; in most records, active means well fitted curve in the direction sought with a large enough effect; inconclusive means small, poorly fitted or top-dose-only effect, or another doubt; inactive means no such curve, though single readings can be large; an effect the other way counts as inactive or inconclusive. Potency means the concentration at half of the fitted maximal effect.
SMILES,Cruzain inh noDet,Cruzain Triton
O=C(CNC(=O)c1ccccc1)OCc1nc2ccccc2s1,12.6µM*,25.1µM*
O=c1oc2cc(N=Cc3ccc4c(c3)OCO4)ccc2c2ccccc12,-12.0%,2.2%
O=[N+]([O-])c1ccc(C2Oc3ccccc3C3CC(c4ccccc4)=NN32)s1 (stereo not drawn),15.8µM*,-11.2%
COc1ccc(C(=O)NNc2ncnc3c2cnn3-c2ccc(C)c(Cl)c2)cc1,-1.8%,0.9%
Cc1cc(C)c2sc(N3CCN(C(=O)C4CC4)CC3)nc2c1,?,-5.6%
CCOC(=O)C1=C(CS(=O)(=O)c2ccc(Br)cc2)NC(=O)NC1c1ccccc1 (stereo not drawn),-2.0%,-5.3%
Cc1c(Cc2ccccc2)c(=O)oc2c(C)c(OCC(=O)Nc3ccc(C#N)cc3)ccc12,12.6µM*,-7.9%
CCC(=O)N1c2ccccc2CC1C(=O)NCc1ccc(OC(C)C)cc1 (stereo not drawn),-6.6%,-0.6%
COc1cc(SC#N)ccc1N=Cc1c(C)[nH]n(-c2ccc(C)c(C)c2)c1=O,-4.6%,-5.2%
COc1ccc(NS(=O)(=O)c2cccc(-c3nnc4n3CCCCC4)c2)cc1,9.7%,3.8%
CCN(CC)S(=O)(=O)c1nnc(NC(=O)c2ccc(Br)cc2)s1,2.8%,-2.0%
CC(C)[C@@H](Br)C(=O)NCC(=O)O,6.9%,-2.9%
COc1ccc(/C=N\NC(=O)COc2ccc(C(C)(C)C)cc2)cc1Cn1nc(C)cc1C,25.1µM*,5.2%
O=C(N/N=C/CCc1ccccc1)c1ccc(CN2c3cccc4cccc(c34)S2(=O)=O)cc1,?,-1.3%
N#CC(C#N)=CC1=C2OC(c3ccccc3)=CC(c3ccccc3)=C2CCC1,5.01µM*,1.9%
O=C1/C(=C/c2ccc(F)cc2)SC(=S)N1Nc1ncc(C(F)(F)F)cc1Cl,?,-7.7%
O=C(CN1CCN(c2ccccc2)CC1)Nc1nnc(-c2ccccc2)s1,-4.1%,-3.9%
Brc1cc2c(cc1C1Nc3ccccc3C3C=CCC31)OCO2 (stereo not drawn),?,-2.6%
Cc1ccccc1C(=O)Nc1cc2c(cc1N1CCCCC1)n(C)c(=O)n2C,?,-10.2%
CCOC(=O)c1ccc(N=Cc2nc(-c3ccccc3)oc2OC(C)=O)cc1,-27.0%,14.1µM*
O=c1oc2c(CN3CCOCC3)c(O)c(Cl)cc2c2c1CCCC2,?,28.2µM*
COc1ccc(-c2nc(-c3cccc(C)c3)[nH]c(=O)c2C#N)cc1,10µM*,-3.5%
O=C1C(Cl)=C(N2CCN(Cc3ccccc3)CC2)C(=O)N1c1ccccc1,-11.9%,-25.5%
Nc1c(C(=O)NCc2ccc(Cl)cc2)sc2nc(-c3ccc(F)cc3)ccc12,10µM*,12.6µM*
O=C(Nc1cccc(Cl)c1)N1CC2CCCN2c2ccccc21 (stereo not drawn),20.2%,-1.1%
SMILES,Cruzain inh noDet,Cruzain Triton
Nc1nc(-c2cccc([N+](=O)[O-])c2)cc(-c2cc(-c3cccc([N+](=O)[O-])c3)nc(N)n2)n1,2.5%,-2.1%
CC(=O)N1CCC2(CC1)CN(Cc1ccccc1)C2,-5.4%,1.5%
COC(=O)C1=C(C)N=c2s/c(=C/c3cccs3)c(=O)n2C1c1cccs1 (stereo not drawn),-19.4%,0.4%
C=CCCCCCC,3.9%,3.6%
CCOC(=O)C1=C(C)Nc2sc(C(=O)c3ccc(OC)cc3)c(N)c2C1c1ccc(C(=O)OC)cc1 (stereo not drawn),31.6µM*,-3.4%
CCCn1c(=O)c2ccccc2n2c(SCc3nc4ccccc4s3)nnc12,12.6µM*,1.6%
COc1ccccc1C(=O)Nc1sc2c(c1C(=O)NCc1ccco1)CCCC2,7.94µM*,-24.0%
CCNC(=O)COC(=O)CNC(=O)c1cc(Cl)cc([N+](=O)[O-])c1,7.94µM*,7.94µM*
CCC1=Nc2cc(C(=O)NCc3ccccc3Cl)ccc2Sc2ccc(C)cc21,?,-2.9%
Nc1c(-c2cccc([N+](=O)[O-])c2)nc2ccccn12,20µM*,-10.2%
CNC(=O)/C(C#N)=C/c1ccc(-c2ccc(OC)cc2[N+](=O)[O-])o1,-0.1%,2.5%
Cc1ccc(NC(=O)Cn2c(=O)n(Cc3nc(-c4ccccc4)no3)c(=O)c3cc4c(cc32)OCO4)cc1F,12.6µM*,-3.1%
O=c1c(-c2cccs2)nc2cncnc2n1-c1ccccc1,-27.5%,-10.1%
COc1ccc(NC(=O)CSc2nc3ccccc3cc2Cc2ccccc2)cc1,?,-1.7%
CC(C)c1ccc(C2N3CCCN23)cc1 (stereo not drawn),-5.8%,-2.1%
CCc1ccccc1Nc1nn2c(=O)c3ccc(C(=O)Nc4ccc(OC)cc4)cc3nc2s1,-20.3%,-2.3%
CC(=O)c1nnn(-c2ccc(C)cc2Cl)c1C,5.1%,0.1%
COc1ccc(C)cc1NC(=O)C(OC(=O)c1ccc([N+](=O)[O-])o1)c1ccccc1 (stereo not drawn),?,-7.7%
Cc1ccc(CNC(=O)CCCCCn2c(=O)c3sccc3n(CC(=O)C(C)(C)C)c2=O)cc1,?,-4.3%
CCOC(=O)c1cc(-c2ccc(N)cc2)sc1N,31.6µM*,-16.8%
Cc1ccc(OCc2nnc(NC(=O)Cc3cccs3)s2)cc1,?,3.9%
C/C(=N/NC(N)=S)c1ccccc1[N+](=O)[O-],12.6µM*,15.8µM*
COc1cccc(-c2cncnc2NCc2cccnc2)c1,3.3%,3.3%
COC(=O)CNC(=O)C1(C)C=CC2(CCCCC2)N1C(C)=O (stereo not drawn),-6.7%,4.5%
NCC[C@H](N)C(=O)O,-9.7%,0.1%
SMILES,Cruzain inh noDet,Cruzain Triton
Cc1cccc(C(=O)Nc2sc3c(c2C(=O)NCc2ccco2)CCCC3)c1,-8.6%,3.4%
O=C1/C(=C/c2ccccc2)NC(=S)N1C(c1ccccc1)c1ccccc1,20µM*,-3.4%
O=C(CSc1nnc2ccc3ccccc3n12)Nc1ccccc1Cl,-3.4%,-4.3%
CCN(CC)C(=O)C1=C(C)Nc2nc3ccccc3n2C1c1ccc(Cl)cc1 (stereo not drawn),0.9%,-3.7%
Cc1ccc(Cl)cc1NC(=O)CSc1nc2c(c(=O)[nH]1)CN(Cc1ccccc1)CC2,19.5%,-6.3%
Cc1ccc(Nc2ncc(C(=O)N3CCN(c4cccc(Cl)c4)CC3)c3ccccc23)cc1Cl,7.94µM*,-6.2%
CCOc1ccc(S(=O)(=O)Nc2ccc3c(c2)CCCN3S(=O)(=O)c2ccc(C)cc2)cc1,?,-1.7%
O=C(c1ccc(COc2ccc(F)cc2)o1)n1cc(Br)cn1,?,14.1µM*
O=c1oc2c(CN3CCOCC3)c(O)ccc2c2c1CCCC2,?,28.2µM*
Cc1cc(=O)oc2c(O)c(O)ccc12,-18.6%,-12.1%
COc1cc(/C=C2/N=C(C3CCCCC3)OC2=O)cc(OC)c1OC,2.51µM*,2.51µM*
